Inhibition data for 10 compounds are collected here from ChEMBL document CHEMBL1157539, “Thousands of chemical starting points for antimalarial lead identification” (Nature, 2010).

Usually Inhibition stands for the percentage by which the read-out fell short of the control. Low readings indicate a response near the control, high ones a response far below the control.

What all share (type): functional
The test system of test [1] is Plasmodium falciparum. Put plainly: GSK_TCMDC: Inhibition of Plasmodium falciparum 3D7 in whole red blood cells, using parasite LDH activity as an index of growth. Test compounds present at 2uM.
The test system of test [2] is Plasmodium falciparum. The test can be described thus: GSK_TCMDC: Inhibition of Plasmodium falciparum Dd2 in whole red blood cells, using parasite LDH activity as an index of growth. Test compounds present at 2uM.
A further test has as its system HepG2. Put plainly: GSK_TCMDC: Percent inhibition of human HepG2 cell line. Test compounds present at 10uM.

For the compound `Cl.O=C1COc2ccc(S(=O)(=O)N3CCC[C@@H]3CCN3CCC(c4c[nH]c5cnccc45)CC3)cc2N1`, the Inhibition with Plasmodium falciparum [1] was 100%; in the test with Plasmodium falciparum [2], 6%; in the test with HepG2, 0%.

Consider `COc1ccc(-c2ccc(NC(=O)c3ccc(C#N)cc3)cc2)cc1CN(C)CCN(C)C.O=C(O)C(F)(F)F`, for which the Inhibition with Plasmodium falciparum [1] was 96%; with Plasmodium falciparum [2], 58%; in the test with HepG2, 28%.

As for `CC(=O)Nc1nc(C(=O)Nc2cccc(-c3ccc(-c4nc5ccccc5[nH]4)cc3)c2)cs1`, the Inhibition with Plasmodium falciparum [1] is reported as 100%; in the test on Plasmodium falciparum [2], 60%; with HepG2 it was 88%.

Regarding `O=C(Cc1cccc(Cl)c1)Nc1cccc(-c2c[nH]c3nc(Nc4cccc(OCc5ccccc5)c4)ncc23)c1.O=C(O)C(F)(F)F`, the Inhibition with Plasmodium falciparum [1] is given as 100%; in the test with Plasmodium falciparum [2] it was 56%; in the test on HepG2 it was 0%.

Take `Cc1nn(CCOC(=O)NC(NCC2COc3ccccc3O2)C(Cl)(Cl)Cl)cc1[N+](=O)[O-]` (stereo not given): the Inhibition stood at 99% with Plasmodium falciparum [1], 99% with Plasmodium falciparum [2] and 0% with HepG2.

For the compound `CC(=O)Nc1ccc(S(=O)(=O)Nc2ccc(Nc3nc(C)cc(N4CCCCC4)n3)cc2)cc1`, the Inhibition with Plasmodium falciparum [1] turned out to be 89%; in the test on Plasmodium falciparum [2], 54%; with HepG2, 23%.

Consider `CC(C)(C)c1cc(Cn2ccnc2)cc(C(C)(C)C)c1O`, for which the Inhibition amounted to 85% with Plasmodium falciparum [1], 3% in the test with Plasmodium falciparum [2] and 4% in the test with HepG2.

Regarding `O=C1C(=Cc2c(O)ccc3ccccc23)SC(=NCc2ccccc2)N1Cc1ccccc1`, the Inhibition in the test with Plasmodium falciparum [1] is reported as 98%; with Plasmodium falciparum [2], 98%; in the test on HepG2, 0%.

Regarding `O=C(N[C@H]1CCN(CCc2ccc(O[C@H]3CCNC3)c(F)c2)C1)c1ccc(Cl)c(Cl)c1.O=C(O)C(F)(F)F`, the Inhibition was found to be 95% in the test with Plasmodium falciparum [1], 23% with Plasmodium falciparum [2] and 39% with HepG2.

For the compound `O=C(NCCCCN1CCC(c2c[nH]c3ccccc23)CC1)c1ccc(-c2ccc(C(F)(F)F)cc2)cc1`, the Inhibition in the test with Plasmodium falciparum [1] is on record as 98%; in the test on Plasmodium falciparum [2], 22%; in the test with HepG2, 34%.
